From PubChem
Only some compounds are listed: those with a hit (about 2.6% of all), similar ones and a draw of the others.
Cruzain noTriton: cruzain (T. cruzi) inhibition without detergent | P25779 | purified cruzain, Z-FR-AMC fluorescence, no detergent | Potency, µM, inactives show max response, negative = inhibition, hits mostly inhibitors | 200,000 tested, 2.3% active | AID 1476;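 note: plate controls were enzyme without inhibitor for no effect and buffer without enzyme for full effect; nearly all actives have a fitted effect of over 40% in size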
Target sequence (P25779 123-467 limits assumed): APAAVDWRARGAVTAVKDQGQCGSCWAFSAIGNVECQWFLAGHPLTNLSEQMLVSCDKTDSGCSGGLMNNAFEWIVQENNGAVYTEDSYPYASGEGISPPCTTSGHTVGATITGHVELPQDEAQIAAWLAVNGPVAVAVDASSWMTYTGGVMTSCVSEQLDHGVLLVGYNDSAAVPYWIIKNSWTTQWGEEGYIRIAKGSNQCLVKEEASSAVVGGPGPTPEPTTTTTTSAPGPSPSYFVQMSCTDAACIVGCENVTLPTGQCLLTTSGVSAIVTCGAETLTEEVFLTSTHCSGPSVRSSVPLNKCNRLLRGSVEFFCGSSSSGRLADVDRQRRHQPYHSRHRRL
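Purified cruzain at 1.5 nM, pre-incubated 15 min with compound at room temperature in 100 mM sodium acetate pH 5.5, 5 mM DTT, 0.00005% Triton X-100. Reaction started with 2 uM Z-FR-AMC; AMC fluorescence increase over 60 s gives rate.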
Cruzain Triton: inhibitors of Trypanosoma cruzi cruzain with detergent; 200,000 tested, 0.43% active; P25779; purified cruzain, Z-FR-AMC fluorescence, 0.01% Triton; Potency, µM, inactives show max response, negative = inhibition, actives largely listed as inhibitors;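 note: plate controls were neutral wells for no effect and buffer without enzyme for full effect; nearly all actives have a fitted effect of over 40% in size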
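Compounds were screened in titration against cruzain (1.5 nM) with 0.01% Triton X-100 to counter colloidal aggregation. Activity was the AMC fluorescence increase over 60 s after adding 2 uM Z-FR-AMC at pH 5.5.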
Numbers without * were called inactive; ? = inconclusive; ! = not active in a repeat. Calls come from the whole dose curve; as a rule, active = well fitted curve in the direction sought with a large enough effect; inconclusive = small, poorly fitted or top-dose-only effect, or another doubt; inactive = no such curve, though single readings can be large; an effect the other way counts as inactive or inconclusive. Potency is the fitted concentration of half-maximal effect.

SMILES | Cruzain noTriton | Cruzain Triton
CN(CCOc1ccc(-c2ccn(S(=O)(=O)c3ccc(Cl)cc3)n2)cc1)c1ccccn1 | -28.6% | 2.4%
O=C(N/N=C/c1ccncc1)c1cccc(NC(=O)c2ccc(Cl)cc2)c1 | -13.4% | 28.2µM*
Cc1ccccc1Nc1nc(-c2sc(NC(=O)c3ccc([N+](=O)[O-])cc3)nc2C)cs1 | 10µM* | 6.4%
Cc1ccc(-n2c(C)cc(/C=C3/C(=O)NC(=O)N(Cc4ccco4)C3=O)c2C)cc1 | -9.7% | -5.1%
CCc1ccc(CSc2nc(-c3ccccc3OC)nc3c2Cc2c(CO)cnc(C)c2O3)cc1 | ? | -13.9%
Cc1ccc(N=C2C(=S)N(c3ccc(C)cc3)C(=N)N2/N=C/c2ccc(Cl)cc2)cc1 | 3.16µM* | -4.4%
CC(=O)Nc1ccc(S(=O)(=O)N(C)c2ccccc2)cc1 | -6.9% | 2.8%
COc1ccc(N2CCN(C(=O)c3ccncc3)CC2)cc1 | 2.1% | 5.5%
CC(=O)N1CCc2cc(Br)cc(S(=O)(=O)CCC(=O)N3CCN(c4ccccc4)CC3)c21 | -1.2% | 0.4%
CCCc1cc(=O)oc2cc(C)c(CN3CCCC3)c(O)c12 | 8.9% | -14.9%
O=C(NCc1ccco1)c1ccc(Cn2c(=O)c3sccc3n(Cc3cccc(F)c3)c2=O)cc1 | 25.1µM* | 5.4%
CCOc1ccc(NC(=O)Cn2c(=O)n(-c3ccc(C)cc3)c(=O)c3cc(OC)c(OC)cc32)cc1 | -9.9% | -1.7%
O=C(CC1S/C(=N/N=C/c2c[nH]c3ccccc23)NC1=O)Nc1ccccc1 (stereo not drawn) | ? | -6.2%
CCc1ccc(S(=O)(=O)c2cn(Cc3ccccc3)c3cc(F)c(F)cc3c2=O)cc1 | 1.1% | 0.3%
O=C(NC(=S)Nc1ccccc1N1CCOCC1)c1ccc(-c2cc(Cl)ccc2Cl)o1 | 10µM* | -2.9%
COc1ccc(-c2cc(-c3cccs3)c(C#N)c(SCC(=O)NCc3ccccc3)n2)cc1 | 7.94µM* | 4.1%
CCOC(=O)C1(O)Oc2cc(OC)cc(OC)c2C(=O)C1c1ccccc1 (stereo not drawn) | -2.1% | -2.9%
COc1ccc(Br)cc1C1CC(=O)N2CN(C)CSC2=C1C#N (stereo not drawn) | 2.5% | -6.1%
CCCCOc1ccc(Cn2c(=O)sc3ccccc32)cc1 | -23.9% | -7.2%
CC1(C)[C@@H]2CC[C@]1(CC(=O)O)[C@H](Cl)C2 | -6.0% | 6.1%
COc1cccc(-c2nc(-c3ccccc3)[nH]c(=O)c2C#N)c1 | -7.9% | 5.3%
CC1Cn2c(C(=O)NCc3ccccc3Cl)cc3cccc(c32)S1 (stereo not drawn) | ? | -9.7%
Cc1onc(-c2ccccc2Cl)c1C(=O)OCC(=O)c1ccc2c(c1)OCCO2 | 25.1µM* | -2.9%
CCc1ccc(-c2nc(NC(=S)NC(=O)c3cccs3)sc2C)cc1 | 3.98µM* | 2.8%
CC1(C(=O)Nc2cccc(C(F)(F)F)c2)Cc2ccccc2C(=O)O1 (stereo not drawn) | -15.5% | -10.3%
SMILES | Cruzain noTriton | Cruzain Triton
O=C(Nc1ccc([N+](=O)[O-])cc1Cl)c1cc(Cl)ccc1O | 12.8% | 5.62µM*!
CCc1cccc2c3c([nH]c12)[C@@](CC)(CC(=O)O)OCC3 | -3.8% | -3.4%
C[C@H]1C2C=C[C@H]1[C@@H](C(=O)O)[C@@H]2c1c2ccc(=O)c(O)c-2oc2c(O)c(O)ccc12 | 15.9% | -18.7%
Cc1ccc([C@@H](O)c2cnc(C)n2Cc2ccccc2)cc1 | 0.9% | 4.4%
O=C(Nc1ccc(NC(=O)c2cccs2)cc1)c1ccc(Cl)cc1 | -5.1% | 0.0%
N#Cc1sc2nc(-c3ccccc3)cc(-c3ccco3)c2c1N | -14.7% | -13.5%
O=C(COC(=O)c1cc([N+](=O)[O-])ccc1NCc1ccccc1)NCc1ccccc1Cl | -83.7% | -4.5%
Cc1ccccc1Nc1oc(-c2ccccc2)nc1CCc1ccccc1 | -13.3% | -3.8%
COc1ccc(N=C2C(=Nc3ccc(OC)cc3)N(c3ccc(OC)cc3)C(=S)N2c2ccccc2)cc1 | ? | -0.3%
CC(C)=CCc1c2c(c3occ(-c4ccc(O)c(O)c4)c(=O)c3c1O)C=CC(C)(C)O2 | 25.1µM*! | -1.2%
Cc1cc(SCC(=O)c2ccc(Br)cc2)cc(C)[o+]1 | ? | -3.8%
COC(=O)c1ccc(Cn2c(SCc3ccc(F)cc3)nc3ccncc32)cc1 | -2.0% | -7.0%
O=[N+]([O-])c1ccc(Nc2nc3ccccc3s2)cc1 | 3.98µM* | 3.55µM*
N#CCCn1c(SCC(=O)c2c[nH]c3ccccc23)nc2ccccc21 | ? | -6.0%
COc1ccccc1-c1nc(N2CCOCC2)c2ccccc2n1 | -6.2% | -0.1%
CC(C)c1ccccc1NC(=O)COc1ccc2c(=O)c(Oc3ccc4ccccc4c3)coc2c1 | 31.6µM* | -2.7%
CCOC(=O)N1CCc2c(sc3c2c(=O)n(Cc2ccccc2)c(=O)n3Cc2cccc(Cl)c2)C1 | 7.94µM* | -3.0%
